Screening results deposited in PubChem BioAssay by National Center for Advancing Translational Sciences (NCATS).
GLP-1R agonist: qHTS of GLP-1 Receptor Agonists | Glucagon-like peptide 1 receptor (Homo sapiens), P43220 | HEK293 GLP-1R CRE-luciferase, luminescence, 4-6 h; cells express a hypersensitive GLP-1R form | Potency, µM (doses to about 45.6 µM), without a hit: top-dose activation, usual class: activators | 380,000 compounds, 0.007% hits | AID 624172, 2012; note: potency is the fitted concentration of half-maximal effect; % of control where 0% means no effect
Target sequence (P43220 whole entry, looked up): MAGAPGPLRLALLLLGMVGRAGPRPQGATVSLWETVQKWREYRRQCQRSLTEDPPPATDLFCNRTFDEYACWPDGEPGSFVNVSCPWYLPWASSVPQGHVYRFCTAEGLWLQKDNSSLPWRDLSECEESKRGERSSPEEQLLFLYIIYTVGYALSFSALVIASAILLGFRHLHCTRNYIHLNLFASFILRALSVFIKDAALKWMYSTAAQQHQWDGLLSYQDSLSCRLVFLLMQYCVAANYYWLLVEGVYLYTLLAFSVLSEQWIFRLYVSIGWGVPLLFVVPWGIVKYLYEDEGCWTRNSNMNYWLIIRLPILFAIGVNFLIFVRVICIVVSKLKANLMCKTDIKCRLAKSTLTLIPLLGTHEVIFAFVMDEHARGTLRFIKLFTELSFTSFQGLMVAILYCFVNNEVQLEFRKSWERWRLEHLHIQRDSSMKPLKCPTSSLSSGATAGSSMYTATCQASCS
DRD3 antagonist: qHTS of D3 Dopamine Receptor Antagonist: qHTS. D(3) dopamine receptor (Homo sapiens), P35462. D3R cells, DiscoveRx beta-arrestin luminescence, antagonist mode; stronger effect = lower value. max response, negative = inhibition, %. 360,000 compounds, 2.5% hits. AID 652054, 2013; in the data active = max response below about -50%; inconclusive = no clear call, values can overlap the other calls; note: % is set by controls: 0 for no effect and ±100 for the full control effect
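Cells expressing the human receptor were seeded at 1500 cells/well, incubated overnight at 37 degrees C in 5% CO2, then exposed to library compounds with dopamine controls for 90 minutes at 37 degrees C before luminescent detection.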
GLP-1R inv ag: qHTS of GLP-1 Receptor Inverse Agonists (Inhibition Mode); Glucagon-like peptide 1 receptor (Homo sapiens), P43220; HEK293 GLP-1R CRE-luciferase, luminescence, 24 h; GLP-1R form is constitutively active; Potency, µM (titrated, usually from 38.3 µM), without a hit: top-dose activity change, negative = inhibition, most hits filed as inhibitors; 410,000 compounds, 1.6% hits; AID 624417, 2012; note: potency is the fitted concentration of half-maximal effect; % is set by controls: 0 for no effect and ±100 for the full control effect; nearly all actives have a fitted effect of over 55% in size
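Inverse agonism was detected as reduced cAMP-driven luciferase luminescence after 24 h compound treatment. The cells were HEK293 clones expressing constitutively active human GLP-1R with the reporter. Reporter-only and GPR119 cell lines served as counterscreen controls.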
D3 ag: qHTS of D3 Dopamine Receptor Agonist: qHTS; D(3) dopamine receptor (Homo sapiens), P35462; D3R DiscoveRx beta-arrestin cells, luminescence, 90 min; max activation, %; 410,000 compounds, 0.58% hits; in the data active = max activation above about 30%; note: 0% is about no effect
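Agonist mode: compounds and dopamine controls were applied to plated cells for 90 min at 37 degrees C after an overnight attachment at 1500 cells/well. Luminescent read-out followed 30 - 60 minutes at room temperature with DiscoveRx detection reagent.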
The depositor's hits bear a star; [ ] = another dose, or the depositor's remark. Compounds with a hit are over-represented: about 4.3% of the library has one in this group of screens. Unless noted, calls come from the whole dose curve; as a rule, active = well fitted curve in the direction sought with a large enough effect; inconclusive = small, poorly fitted or top-dose-only effect, or another doubt; inactive = no such curve, though single readings can be large; an effect the other way counts as inactive or inconclusive.

Results for O=c1/c(=C\c2ccc(O)cc2)sc2n1C(c1ccccc1)C(c1ccccc1)=NN=2 (configuration not stated) ?
GLP-1R agonist: -2%; DRD3 antagonist: -59*; GLP-1R inv ag: inconclusive; D3 ag: -28

How did Cc1cnc(C=O)c2cccc([N+](=O)[O-])c12 do in these assays?
GLP-1R agonist: 16%; DRD3 antagonist: -77*; GLP-1R inv ag: -1%; D3 ag: -9

How did COc1ccccc1C(=O)NCCN1CCC(n2c(=O)[nH]c3ccccc32)CC1 do in these assays?
GLP-1R agonist: 7%; DRD3 antagonist: 0; GLP-1R inv ag: 5%; D3 ag: -16

How did O=C(Nc1ccc(Cl)cc1)Nc1ccc(Cl)c(C(F)(F)F)c1 do in these assays?
GLP-1R agonist: -4%; D3 ag: 1

Results for Cc1cc(S(=O)(=O)N2CCN(c3ccccc3O)CC2)c(C)s1 ?
GLP-1R agonist: 20%; DRD3 antagonist: 16; GLP-1R inv ag: inconclusive; D3 ag: -2

What do the screens show for `COc1ccc(-c2cc3nc(NCC4CCCCC4)n(C)c(=O)c3s2)cc1OC`?
GLP-1R agonist: -3%; DRD3 antagonist: 98; GLP-1R inv ag: -9%; D3 ag: 37*

What do the screens show for `CCOC(=O)c1c(NC(=O)c2cccs2)sc(C)c1CC`?
GLP-1R agonist: 21%; DRD3 antagonist: 16; GLP-1R inv ag: 0%; D3 ag: -1

What do the screens show for `COc1cccc(NC(=O)OCCN2CCN(Cc3ccccc3)CCC2=O)c1`?
GLP-1R agonist: -4%; DRD3 antagonist: 19; GLP-1R inv ag: 5%; D3 ag: 44*

How did Cc1nn(Cc2ccc([N+](=O)[O-])cc2)c(=O)n1-c1c(F)cccc1F do in these assays?
GLP-1R agonist: 4%; DRD3 antagonist: -61*; GLP-1R inv ag: 2%; D3 ag: 1

What do the screens show for `Cc1cccc(Sc2c([N+](=O)[O-])ncn2C)c1`?
GLP-1R agonist: 3%; DRD3 antagonist: inconclusive; GLP-1R inv ag: -7%; D3 ag: -3

Results for O=C(c1ccccc1)N1CCCCC1 ?
GLP-1R agonist: 5%; DRD3 antagonist: 16; GLP-1R inv ag: -3%; D3 ag: 2

Results for O=C(CCc1ccc(S(=O)(=O)NC2CCCCC2)cc1)N(Cc1ccccc1)Cc1ccccc1 ?
GLP-1R agonist: -4%; DRD3 antagonist: -24; GLP-1R inv ag: 8.9µM*; D3 ag: 2

How did CCN(CCCNC(=O)c1ccc(Sc2ccc(Cl)cc2)c(NC(C)=O)c1)c1ccccc1 do in these assays?
GLP-1R inv ag: 10µM*; D3 ag: -6

How did COC(=O)C1=C(C(=O)c2ccccc2)C(c2ccc(O)c(OC)c2)n2nnnc2N1 (configuration not stated) do in these assays?
GLP-1R agonist: 42%; DRD3 antagonist: -19; GLP-1R inv ag: -12%; D3 ag: -15

How did CCCc1cc(C(=O)Nc2c(C)nn(Cc3ccc(C)cc3)c2C)no1 do in these assays?
GLP-1R inv ag: inconclusive; D3 ag: 1

How did CC(C)(C)c1ccc(C(=O)NCC(c2cccnc2)N2CCc3ccccc3C2)cc1 (configuration not stated) do in these assays?
GLP-1R inv ag: inconclusive; D3 ag: -9

Results for COc1ccc(NC(=O)CN2CCN(Cc3ccc4c(c3)OCO4)CC2)cc1OC ?
GLP-1R agonist: 19%; DRD3 antagonist: -73*; GLP-1R inv ag: 6%; D3 ag: -10

What do the screens show for `COc1ccccc1C1c2ccc3ccccc3c2Oc2ncn(CCCO)c(=N)c21` (configuration not stated)?
GLP-1R agonist: 14%; DRD3 antagonist: 1; GLP-1R inv ag: inconclusive; D3 ag: 4

How did CC(C)(C)n1nnnc1C(c1cccs1)N1CCN(C/C=C/c2ccccc2)CC1 (configuration not stated) do in these assays?
GLP-1R agonist: -3%; DRD3 antagonist: -122*; GLP-1R inv ag: -22%; D3 ag: -12

What do the screens show for `COc1ccccc1N1CCN(C(c2ccc(F)cc2)c2nnnn2C(C)C)CC1` (configuration not stated)?
GLP-1R agonist: -1%; DRD3 antagonist: 21; GLP-1R inv ag: -2%; D3 ag: -4

Results for COc1cc(OC)cc(C(=O)Oc2c(CN3CCOCC3)cc(Cl)c3cccnc23)c1 ?
GLP-1R agonist: 0%; DRD3 antagonist: -64*; GLP-1R inv ag: 10µM*; D3 ag: -22

What do the screens show for `CCOC(=O)C1CCCN(C(=O)c2nn(-c3ccc(C)cc3)c(=O)c3c2c2ccccc2n3C)C1` (configuration not stated)?
GLP-1R inv ag: 8%; D3 ag: -11

Results for OCCN1CCN(c2ncnc3c2c(-c2ccccc2)cn3-c2ccc(F)cc2)CC1 ?
GLP-1R agonist: 7%; DRD3 antagonist: -75*; GLP-1R inv ag: -11%[0.307 µM]; D3 ag: -20

What do the screens show for `Cc1cc(C(=O)O)ccc1NCc1cccnc1`?
GLP-1R agonist: -3%; DRD3 antagonist: 11; GLP-1R inv ag: -5%; D3 ag: 2

Results for O=C(CSc1nnc(COc2ccc(Cl)cc2)o1)N1CCCC1 ?
GLP-1R agonist: 1%; DRD3 antagonist: 12; GLP-1R inv ag: 6%; D3 ag: 9

How did CC1CCCN(CCCNC(=O)c2ccc3c(c2)N(Cc2cccc(Cl)c2)C(=O)c2ccccc2S3(=O)=O)C1 (configuration not stated) do in these assays?
GLP-1R inv ag: inconclusive; D3 ag: -25

What do the screens show for `CN1CCN(c2nc(NCc3ccco3)nc(N)c2[N+](=O)[O-])CC1`?
GLP-1R agonist: 22%; DRD3 antagonist: -80*; GLP-1R inv ag: 68%; D3 ag: -18

Results for CN1CCc2nc(SCCOc3ccccc3)c(C#N)cc2C1 ?
GLP-1R agonist: 1%; DRD3 antagonist: -58*; GLP-1R inv ag: 12%; D3 ag: -29

Results for COc1cc(NC(=O)CCc2c(C)nn(-c3ccc(N4CCCCC4)nn3)c2C)cc(OC)c1OC ?
GLP-1R inv ag: 6%; D3 ag: 73*

How did O=C(O)CC(C(=O)OC1CCCCC1)N1CCOCC1 (configuration not stated) do in these assays?
GLP-1R agonist: 1%; DRD3 antagonist: -92*; GLP-1R inv ag: 8%; D3 ag: -4

What do the screens show for `COc1ccc(C(CNC(=O)c2cccc(Br)c2)N2CCCC2)cc1` (configuration not stated)?
GLP-1R agonist: -4%; DRD3 antagonist: -87*; GLP-1R inv ag: inconclusive; D3 ag: -5

What do the screens show for `Cc1ccc(S(=O)(=O)Nc2ccccc2N2CCCCC2)cc1`?
GLP-1R agonist: 1%; DRD3 antagonist: 16; GLP-1R inv ag: 2.8µM*; D3 ag: 0

How did CC(C)c1ccc(NC(=O)C(c2ccccc2)N(C)C(=O)CCc2c[nH]c3ccccc23)cc1 (configuration not stated) do in these assays?
GLP-1R agonist: -1%; DRD3 antagonist: 1; GLP-1R inv ag: 10µM*; D3 ag: 0
